# Screen size: about 5,500 compounds; about 2,000 (36%) were called active. Another 18% or so got no clear call; they are omitted. The list shows a part of the results. A number with no mark means an inactive call. Cut-off read from the data, not from the text of the source: active = normalized growth mostly below about 0.91 (no sharp cut-off); inconclusive = no clear call, values can overlap the other calls; inactive = mostly above about 0.92.
# Test: chemical genetic growth profiling, strain panel (AID 1159580);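 note: tested at 20 µM; growth read once vehicle control cultures reached saturation at 30 °C; 1 = growth at the plate median or of vehicle wells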
# Conditions: S. cerevisiae deletion strains, growth OD
compound,measurement,setting,value
NC(=O)c1cc[n+](CC2=C(C(=O)O)N3C(=O)[C@@H](NC(=O)[C@@H](c4ccccc4)S(=O)(=O)[O-])[C@H]3SC2)cc1,normalized growth,"locus YAL040C, strain CLN3, stronger effect = lower value",0.993
same,normalized growth,"locus YCL061C, strain MRC1 (second series), stronger effect = lower value",0.999
same,normalized growth,"locus YER002W, strain NOP16, stronger effect = lower value",0.995
same,normalized growth,"locus YNL128W, strain TEP1, stronger effect = lower value",1
same,normalized growth,"locus YNL175C, strain NOP13, stronger effect = lower value",1
same,normalized growth,"locus YNL197C, strain WHI3, stronger effect = lower value",0.983
same,normalized growth,"locus YNL224C, strain SQS1, stronger effect = lower value",1
same,normalized growth,"locus YOR083W, strain WHI5 (second series), stronger effect = lower value",1.07
same,normalized growth,"locus YPL055C, strain LGE1, stronger effect = lower value",0.988
Nc1ccc(Sc2ccccc2)nc1Sc1ccccc1,normalized growth,"locus YAR019C, strain CDC15, stronger effect = lower value",0.947
same,normalized growth,"locus YBL105C, strain PKC1, stronger effect = lower value",0.961
same,normalized growth,"locus YBR135W, strain CKS1, stronger effect = lower value",0.957
same,normalized growth,"locus YBR136W, strain MEC1, stronger effect = lower value",0.957
same,normalized growth,"locus YBR160W, strain CDC28, stronger effect = lower value",0.95
same,normalized growth,"locus YDL017W, strain CDC7, stronger effect = lower value",0.967
same,normalized growth,"locus YDL028C, strain MPS1, stronger effect = lower value",0.942
same,normalized growth,"locus YDL101C, strain DUN1, stronger effect = lower value",0.963
same,normalized growth,"locus YDL108W, strain KIN28, stronger effect = lower value",0.958
same,normalized growth,"locus YDL132W, strain cdc53, stronger effect = lower value",0.958
same,normalized growth,"locus YDL214C, strain PRR2, stronger effect = lower value",0.927
same,normalized growth,"locus YDR052C, strain DBF4, stronger effect = lower value",0.976
same,normalized growth,"locus YDR054C, strain cdc34, stronger effect = lower value",0.947
same,normalized growth,"locus YDR226W, strain ADK1, stronger effect = lower value",0.957
same,normalized growth,"locus YDR477W, strain SNF1, stronger effect = lower value",0.901
same,normalized growth,"locus YER123W, strain YCK3, stronger effect = lower value",0.918
same,normalized growth,"locus YER133W, strain GLC7, stronger effect = lower value",0.927
same,normalized growth,"locus YFL009W, strain cdc4, stronger effect = lower value",0.938
same,normalized growth,"locus YFL029C, strain CAK1, stronger effect = lower value",0.935
same,normalized growth,"locus YFR003C, strain YPI1, stronger effect = lower value",0.961
same,normalized growth,"locus YFR019W, strain FAB1, stronger effect = lower value",0.984
same,normalized growth,"locus YFR028C, strain CDC14, stronger effect = lower value",0.94
same,normalized growth,"locus YGR040W, strain KSS1, stronger effect = lower value",0.909
same,normalized growth,"locus YGR052W, strain FMP48, stronger effect = lower value",0.956
same,normalized growth,"locus YGR092W, strain DBF2, stronger effect = lower value",0.875
same,normalized growth,"locus YHR030C, strain SLT2, stronger effect = lower value",0.697 (active)
same,normalized growth,"locus YHR079C, strain IRE1, stronger effect = lower value",0.893
same,normalized growth,"locus YHR082C, strain KSP1, stronger effect = lower value",0.948
same,normalized growth,"locus YHR205W, strain SCH9, stronger effect = lower value",0.878
same,normalized growth,"locus YIL147C, strain SLN1, stronger effect = lower value",0.962
same,normalized growth,"locus YJL095W, strain BCK1, stronger effect = lower value",0.859
same,normalized growth,"locus YJL128C, strain PBS2, stronger effect = lower value",0.886
same,normalized growth,"locus YJL157C, strain FAR1, stronger effect = lower value",0.935
same,normalized growth,"locus YJR016C, strain ILV3, stronger effect = lower value",0.965
same,normalized growth,"locus YJR066W, strain TOR1 (second series), stronger effect = lower value",0.896
same,normalized growth,"locus YJR066W, strain TOR1, stronger effect = lower value",0.851
same,normalized growth,"locus YKL048C, strain ELM1, stronger effect = lower value",0.969
same,normalized growth,"locus YKL067W, strain YNK1, stronger effect = lower value",0.908
same,normalized growth,"locus YKL101W, strain HSL1, stronger effect = lower value",0.913
same,normalized growth,"locus YKL193C, strain SDS22, stronger effect = lower value",0.955
same,normalized growth,"locus YKL203C, strain TOR2, stronger effect = lower value",1.01
same,normalized growth,"locus YLR113W, strain HOG1, stronger effect = lower value",0.757 (active)
same,normalized growth,"locus YLR133W, strain CKI1, stronger effect = lower value",0.945
same,normalized growth,"locus YLR403W, strain SFP1, stronger effect = lower value",0.922
same,normalized growth,"locus YML070W, strain DAK1, stronger effect = lower value",0.915
same,normalized growth,"locus YMR001C, strain CDC5, stronger effect = lower value",0.956
same,normalized growth,"locus YMR205C, strain PFK2 (second series), stronger effect = lower value",0.938
same,normalized growth,"locus YMR277W, strain FCP1, stronger effect = lower value",0.938
same,normalized growth,"locus YNL006W, strain LST8, stronger effect = lower value",0.958
same,normalized growth,"locus YNL020C, strain ARK1, stronger effect = lower value",0.938
same,normalized growth,"locus YNL161W, strain CBK1, stronger effect = lower value",0.968
same,normalized growth,"locus YNL183C, strain NPR1, stronger effect = lower value",0.956
same,normalized growth,"locus YNL207W, strain RIO2, stronger effect = lower value",0.951
same,normalized growth,"locus YNL222W, strain SSU72, stronger effect = lower value",0.951
same,normalized growth,"locus YNL307C, strain MCK1 (second series), stronger effect = lower value",0.915
same,normalized growth,"locus YOL078W, strain AVO1, stronger effect = lower value",0.956
same,normalized growth,"locus YOL136C, strain PFK27, stronger effect = lower value",0.921
same,normalized growth,"locus YOR061W, strain CKA2, stronger effect = lower value",0.919
same,normalized growth,"locus YOR119C, strain RIO1, stronger effect = lower value",0.935
same,normalized growth,"locus YOR231W, strain MKK1, stronger effect = lower value",0.883
same,normalized growth,"locus YOR329C, strain SCD5, stronger effect = lower value",0.962
same,normalized growth,"locus YPL031C, strain PHO85, stronger effect = lower value",0.906
same,normalized growth,"locus YPL153C, strain RAD53, stronger effect = lower value",0.906
same,normalized growth,"locus YPL204W, strain HRR25, stronger effect = lower value",0.903
same,normalized growth,"locus YPL209C, strain IPL1, stronger effect = lower value",0.959
same,normalized growth,"locus YPL256C, strain CLN2, stronger effect = lower value",0.85 (active)
same,normalized growth,"locus YPR025C, strain CCL1, stronger effect = lower value",0.956
same,normalized growth,"locus YPR106W, strain ISR1, stronger effect = lower value",0.957
same,normalized growth,"locus YPR111W, strain DBF20, stronger effect = lower value",0.926
same,normalized growth,"strain NNK1, stronger effect = lower value",0.954
same,normalized growth,"strain TSCII, stronger effect = lower value",0.945

# From PubChem BioAssay AID1159580 (chemical genetic matrix, 2015)
